# Bioassay records (PubChem)
# FBW7 act: activators of human E3 ligase FBW7. AlphaScreen FBW7–phospho-cyclin E peptide binding, activator screen. normalized activity (activation), % at 26.1 µM. 0.13% of 650,000 active. AID 1259310; in the data active = normalized activity above about 1.9%;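 also: purified mutant Fbw7 with reduced substrate affinity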
# TEAD-YAP block: TEAD-YAP interaction inhibition | HEK-TIYL cells, TEAD-Gal4/YAP UAS-luciferase luminescence | inhibition, % at 9.12 µM | 1.4% of 640,000 active | AID 1259422; in the data active = inhibition above about 32%;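 also: 0% = median of test compound wells and 100% = reference inhibitor wells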
# GPR151 ag: human GPR151 activation. Q8TDV0. PathHunter beta-arrestin GPR151 cells, luminescence. activation, % at 11.2 µM. 1% of 650,000 active; in the data active = activation above about 4.9%;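 also: 0% = median of compound wells and 100% = cells with positive control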
# Target sequence (Q8TDV0 whole entry, looked up): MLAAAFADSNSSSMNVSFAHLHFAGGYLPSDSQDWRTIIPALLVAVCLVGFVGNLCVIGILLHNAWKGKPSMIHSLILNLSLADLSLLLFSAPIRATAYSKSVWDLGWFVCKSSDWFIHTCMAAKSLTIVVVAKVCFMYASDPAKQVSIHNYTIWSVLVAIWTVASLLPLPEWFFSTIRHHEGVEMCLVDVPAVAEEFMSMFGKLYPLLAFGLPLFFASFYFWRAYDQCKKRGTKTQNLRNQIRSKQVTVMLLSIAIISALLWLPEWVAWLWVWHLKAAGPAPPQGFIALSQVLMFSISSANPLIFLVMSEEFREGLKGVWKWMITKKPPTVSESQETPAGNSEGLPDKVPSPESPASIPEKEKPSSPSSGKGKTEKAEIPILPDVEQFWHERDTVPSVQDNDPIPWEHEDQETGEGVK
# MITF primary: inhibitors of human MITF. O75030. AlphaScreen MITF homodimerization, bead proximity signal. inhibition, % at 2.6 µM. 0.91% of 650,000 active. AID 1259374; in the data active = inhibition above about 50%;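 also: 0% = vehicle wells with protein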
# * marks the source's active call; other numbers are inactive results; nt = not tested or not shown; ! = repeats disagree. Only some compounds are listed: those with a hit (about 3.4% of all), similar ones and a draw of the others.
SMILES,FBW7 act,TEAD-YAP block,GPR151 ag,MITF primary
COC(=O)C1(C#N)CC2c3ccccc3C1c1ccccc12 (stereo not given),-0.1,2.8,2.8,-0.8
COc1ccc2cc(-c3nc4ccccc4[nH]3)c(=N)oc2c1,0.2,65.5*,-8.9,-14.7
CCCCn1c(C)c(C(=O)OCC)c2cc(OC(C)=O)c(Br)cc21,0.1,-10.6,0.4,11.9
CC(N)[C@H](O)c1ccc(O)c(O)c1 (stereo not given in full),-0.3,-1.5,-0.4,89.1*
O=C(O)COc1ccccc1/C=C1\C(=O)NC(=O)N(c2ccc(O)cc2)C1=O,-0.3,6.0,0.1,75.1*
COc1cc(C)c(/C=C/[N+](=O)[O-])cc1C(C)C,0.0,36.6*,-0.2,-8.9
CC(C)(C)n1cc(C(=O)c2ccccc2O)cn1,0.0,-34.6,1.2,9.4
CCOc1ccc(-n2nnnc2CN2CCN(C(=O)Cc3ccc(Cl)cc3)CC2)cc1,0.1,9.9,-1.5,-7.8
CCCCC/C=C\C/C=C\C/C=C\C/C=C\CCCC(=O)Nc1ccc2c(C)cc(=O)oc2c1,nt,nt,2.0,10.6
Cc1cc(N(C)C)cc(C)[n+]1OC(=O)N(c1ccccc1)c1ccccc1,-0.2,64.1*,-0.2,-1.6
CN1CCN(C(=O)Cc2ccc(NC3=NC4CS(=O)(=O)CC4S3)cc2)CC1 (stereo not given),2.6*,-22.6,-0.3,21.2
CCN1CCN(Cc2ccc(SC)cc2)CC1,-0.5,4.1,0.9,39.4
Cc1ccc(NC(=O)CCc2nc(C3=CCN(C)CC3)no2)c(Cl)c1,1.2,0.1,2.1,21.6
CN(C)[C@@H]1C(=O)C(C(N)=O)=C(O)[C@@]2(O)C(=O)C3=C(O)c4c(O)ccc(Cl)c4[C@@](C)(O)[C@H]3C[C@@H]12,-0.2,-12.7,-0.9,-4.9
Cc1cncc2cccc(N3CCNCC3)c12,0.1,37.6*,-0.6,14.0
O=C1NC(=O)N(c2ccc(Br)cc2)C(=O)/C1=C/c1ccc(O)c(O)c1,-0.1,1.2,1.2,89.6*
C[C@]12CC[C@H]3[C@@H](CC[C@]4(O)C[C@@H](O)CC[C@]34C=O)[C@@]1(O)CC[C@@H]2C1=CC(=O)OC1,0.1,101.2*,0.6,17.9
CCCOc1ccc(/C=C(/C)[N+](=O)[O-])cc1OC,0.0,37.2*,-0.7,-13.6
CN(C)[C@@H]1C(=O)C(C(N)=O)=C(O)[C@@]2(O)C(=O)C3=C(O)c4c(O)cccc4[C@@](C)(O)[C@H]3C[C@@H]12,0.2,-15.9,-0.1,10.8
c1ccc(C2=NN(c3ccccc3)N(c3ccccc3)N2)cc1,0.1,76.3*,3.6,-9.0
Clc1cccc(N2CCN(Cc3ccccc3)CC2)c1,0.0,12.8,1.4,2.1
Cc1c(CCN)c2cccc3c2n1CC3,0.0,9.8,0.0,35.7
CCCc1nc2ccccc2c(=O)n1-c1cccc([N+](=O)[O-])c1,-0.1,2.8,0.7,1.8
CNC(=O)Oc1cc([N+](=O)[O-])cc2cccnc12,-1.3,74.5*,-0.6,96.0*
CC(C)c1cccc(C(C)C)c1OP(=O)(O)O (tested in a mixture with another compound),0.1,8.0,2.9,9.9
SMILES,FBW7 act,TEAD-YAP block,GPR151 ag,MITF primary
CC(=O)c1ccc(OC(=O)N(C)c2ccccc2)cc1,-0.1,-41.0,0.2,-5.8
CC(=O)OCC1=C(C(=O)O)N2C(=O)[C@@H](NC(=O)CCC[C@@H](N)C(=O)O)[C@H]2SC1.[Zn+2],0.0,-2.7,-1.5,-9.4
OC1(c2ccc(F)cc2)CC2CCC(C1)N2Cc1ccccn1 (stereo not given),0.4,1.4,-0.1,2.5
CCc1ccc(CN2CCN(Cc3cccc(C)c3)CC2)cc1,-0.2,-8.2,-0.4,39.2
CN(C)C(=S)SSC(=S)N(C)C,-0.1,34.4*,1.1,-12.2
O=C(Nc1ccncc1)C(=O)c1cn(Cc2ccc(Cl)cc2)c2ccccc12,0.1,44.6*,-0.8,7.5
CC[C@@]1(O)C[C@H](O[C@H]2C[C@H](N(C)C)[C@H](O)[C@H](C)O2)c2c(cc3c(c2O)C(=O)c2c(O)cccc2C3=O)[C@H]1C(=O)OC,-0.1,50.9*,0.4,16.6
Cc1ccc(-n2nc(C)c(C=C3C(=O)NC(=O)NC3=O)c2C)cc1,-0.1,-23.9,-1.6,6.2
COc1cccc(CN2CCN(c3ccc(Cl)cc3)CC2)c1O,0.2,12.3,-1.9,16.9
CCOc1ccc(-c2nc(CSCC(=O)N3CCC4(CC3)OCCO4)c(C)o2)cc1,0.4,53.0*,0.5,-1.6
CC1(C)C(C(=O)Nc2cccc3ccccc23)C1(C)C,0.0,1.6,0.1,2.9
Cc1ccc(C=C2C(=O)NC(=S)NC2=O)o1,-0.4,10.5,0.1,66.5*
CCc1ccc(CNCCc2c[nH]c3ccccc23)cc1,-0.3,3.1,0.0,18.8
CC(C)(C)n1cc(C(=O)c2ccc3ccccc3c2O)cn1,-0.1,49.6*,0.1,-8.9
CCCCC[C@H]1C(=O)O[C@H](C)[C@H](NC(=O)c2cccc(NC=O)c2O)C(=O)O[C@@H](C)[C@@H]1OC(=O)CC(C)C,0.1,51.8*,1.9,-3.0
CCOC(=O)C1C2NC(=S)N(c3ccccc3)C1(C)Oc1ccccc12 (stereo not given),-0.4,-4.0,0.8,24.2
COc1ccc(OC)c(CNCCc2c[nH]c3ccccc23)c1,0.2,-1.2,-0.7,64.5*
N#CC(C#N)=NNc1ccc(-c2ccccc2)cc1,-0.2,43.9*,1.3,1.0
O=C1NC(=O)N(c2ccc3c(c2)OCO3)C(=O)/C1=C/c1ccc(-c2ccccc2C(=O)O)o1,-0.1,4.1,0.2,27.1
CCOC(=O)C1C2NC(=S)N(c3ccccc3OC)C1(C)Oc1c(OCC)cccc12 (stereo not given),0.0,-0.8,-1.1,16.3
O=C1C=C2C(=CCOC2O)O1 (stereo not given),0.3,39.4*,-0.2,29.1
CCCCCC[C@H]1C(=O)O[C@H](C)[C@H](NC(=O)c2cccc(NC=O)c2O)C(=O)O[C@@H](C)[C@@H]1OC(=O)CC(C)C,0.1,49.5*,0.4,-16.7
CC1CN(c2ccc([N+](=O)[O-])c(N)c2)CC(C)N1 (stereo not given),0.0,-2.5,-0.4,-3.8
N#CC(C#N)=Cc1ccc(O)c(O)c1,-0.2,7.8,-1.4,74.1*!
CCOC(=O)C1(C#N)CC2c3ccccc3C1c1ccccc12 (stereo not given),2.0*,7.1,1.7,14.6
SMILES,FBW7 act,TEAD-YAP block,GPR151 ag,MITF primary
CN1/C(=C/C=C/c2oc3ccccc3[n+]2C)Oc2ccccc21 (tested in a mixture with another compound),0.0,79.4*,0.4,3.1
O=C(Cc1ccccc1)N1CCN(Cc2cccc(Cl)c2)CC1,-0.3,15.1,-1.1,45.5
COC(=O)CN1C(=O)C2(C(C(=O)OC)=C(N)Oc3n[nH]c(C)c32)c2ccccc21 (stereo not given),0.7,0.4,-1.1,13.5
COc1ccccc1CN1CCN(C(=O)COc2ccccc2)CC1,-0.2,5.1,-0.8,38.7
CN1C(=O)NC(=O)/C(=C/c2ccc(I)o2)C1=O,-0.5,5.5,0.5,63.0*
COc1ccccc1CN1CC2CC(C1)c1cccc(=O)n1C2 (stereo not given),-0.2,-6.5,1.1,9.5
Brc1ccccc1CN1CCOCC1,0.1,-9.4,0.0,35.6
